The results in this text go back to PubChem BioAssay (NCATS).

Inconclusive results are not listed. A number with no mark means an inactive call. Calls of active or inactive are those of the source. Unless noted, calls come from the whole dose curve; as a rule, active = well fitted curve in the direction sought with a large enough effect; inconclusive = small, poorly fitted or top-dose-only effect, or another doubt; inactive = no such curve, though single readings can be large; an effect the other way counts as inactive or inconclusive.

The nature of assay [1]: P-glycoprotein substrates identified in KB-3-1 adenocarcinoma cell line, qHTS therapeutic library screen (AID 1346986). Note: nearly all actives have a fitted effect of over 60% in size. As to conditions: KB-3-1 parental cells viability, CellTiter-Glo, 72 h; series mostly up to 44.5 µM. In short, it runs like this:
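KB-3-1 parental and colchicine-selected P-gp-overexpressing KB-8-5-11 cells (colchicine omitted during assay), 500 cells/well, dosed in dose-response for 72 h at 37 °C; CellTiter-Glo luminescence. Cytotoxic: curve class -1.1 to -2.4, max response >50%, AC50 < 10 uM.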

Assay [2] can be described thus: P-glycoprotein substrates identified in KB-8-5-11 adenocarcinoma cell line, qHTS therapeutic library screen (AID 1346987). Note: nearly all actives have a fitted effect of over 65% in size. Note: potency is the fitted concentration of half-maximal effect. As to conditions: KB-8-5-11 (P-gp overexpressing) viability, CellTiter-Glo, 72 h; series mostly up to 44.5 µM. In outline:
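KB-8-5-11, a colchicine-selected P-gp-overexpressing KB-3-1 subline, was grown without colchicine for the assay. Cells were seeded at 500 cells/well, dosed in concentration-response and incubated 72 h at 37 degree C, 5% CO2. Viability was read by CellTiter-Glo luminescence.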
In general terms: qHTS replaces the single test concentration by a dilution series.

Assay [3] can be described thus: Natriuretic polypeptide receptor (hNpr1) antagonism - Pilot counterscreen GloSensor control cell line (AID 1347045; calls by dose curve; note: % is set by controls: 0 for no effect and ±100 for the full control effect). As to conditions: HEK293 cGMP GloSensor cells, SNP-stimulated luminescence, 20 min; series mostly up to 38.3 µM. In outline:
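HEK293 cGMP GloSensor cells preloaded 2 h with 2% GloSensor reagent, then compound 30 min before baseline luminescence read. Stimulated with 50 uM sodium nitroprusside, 20 min at room temperature, then read again; counterscreen for Npr1 antagonism.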
A general note: Counterscreens check selectivity or assay interference.

Assay [4] concerns the target Atrial natriuretic peptide receptor 1 (Homo sapiens) (UniProt P16066). Briefly: Natriuretic polypeptide receptor (hNpr1) antagonism - Pilot screen (AID 1347049; calls by dose curve;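 note: agonist-evoked cGMP luminescence read 20 min after hNppA addition; % is set by controls: 0 for no effect and ±100 for the full control effect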). The note with it: hNpr1 cells, antagonist mode cGMP read-out; series mostly up to 57.5 µM. In short, it runs like this: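 HEK293 cells expressing hNpr1 and GloSensor cGMP luciferase, 1500/well, loaded with 2% GloSensor reagent 2 h, compound 30 min at room temperature; luminescence read before and 20 min after 0.1 nM hNppA stimulation.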

In assay [5] the target is Atrial natriuretic peptide receptor 2 (Homo sapiens) (UniProt P20594). Briefly: Natriuretic polypeptide receptor (hNpr2) antagonism - Pilot subtype selectivity assay (AID 1347050; calls by dose curve; note: % is set by controls: 0 for no effect and ±100 for the full control effect). As to conditions: NPR2-expressing cells, cGMP antagonist-mode read-out; series mostly up to 38.3 µM. In outline: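 HEK293 cells expressing hNpr2 and a GloSensor cGMP luciferase sensor, 1500/well, preloaded 2 h with 2% GloSensor reagent, compound 30 min, then 1 nM hNppC for 20 min. Antagonism from luminescence after versus baseline pre-read; LOPAC in 1:5 titrations.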

Assay [6] is described as follows: NS1 protein of Zika virus - qHTS assay to identify small molecule inhibitors in human HEK 293 cells (AID 1347053).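 Note: plate controls were infected untreated cells for no effect and uninfected cells for full effect; nearly all actives have a fitted effect of over 55% in size.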 The note with it: HEK293 ZIKV MR766 infection, NS1 TR-FRET, 24 h; series mostly up to 46.1 µM. In outline: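 HEK 293; 20 h pre-culture, 37 C/5% CO2; cpd 1 h pre-infection; ZIKV MR766, MOI = 0.5, 24 h, 37 C; TR-FRET NS1 readout (two anti-NS1 Abs); norm. to no-virus vs infected.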

In assay [7] the target is T1, Tyrosine-protein phosphatase non-receptor type substrate 1 (Homo sapiens) + Leukocyte surface antigen CD47 (Homo sapiens) (UniProt P78324+Q08722). Kind of assay: CD47-SIRPalpha protein protein interaction - LANCE assay qHTS validation (AID 1347057; active = well fitted curve in the direction sought with a large enough effect in the signal ratio, with a control signal flat, not every such curve was filed as active; the % refers to the signal ratio; note: 0% is about no effect). The note with it: Recombinant CD47-His / biotin-SIRPalpha, TR-FRET ratio; series mostly up to 38.3 µM. In short, it runs like this:
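First, His-tagged CD47 and Eu-labelled anti-His antibody met the compound for 30 min; next, site-specifically biotinylated SIRPalpha was added for 30 min; finally streptavidin-APC was added before reading the TR-FRET ratio.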
(In general: TR-FRET usually uses a lanthanide donor and a delayed reading to cut background.)

Assay [8] has as its target T1, Tyrosine-protein phosphatase non-receptor type substrate 1 (Homo sapiens) + Leukocyte surface antigen CD47 (Homo sapiens). Kind of assay: CD47-SIRPalpha protein protein interaction - HTRF assay qHTS validation (AID 1347058; active = well fitted curve in the direction sought with a large enough effect in the signal ratio, not every such curve was filed as active; the % refers to the signal ratio; note: 0% is about no effect). As to conditions: TR-FRET HTRF CD47-His / biotin-SIRPalpha binding, ratio 665/615; series mostly up to 38.3 µM. In short, it runs like this: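 TR-FRET read (Ch1/Ch2 ratio) of soluble extracellular CD47 and Avi-biotinylated SIRPalpha domains in PBS pH 7.4 with 0.05% IGEPAL; 7-point compound titration. Sequential 30 min room-temperature steps; non-biotinylated SIRPalpha as control inhibitor.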

Assay [9] shares this target. Briefly: CD47-SIRPalpha protein protein interaction - Alpha assay qHTS validation (AID 1347059).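 Note: bead proximity luminescence from CD47 binding SIRPalpha after compound preincubation with SIRPalpha; % is set by controls: 0 for no effect and ±100 for the full control effect.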 As to conditions: AlphaScreen CD47-His/biotin-SIRPalpha binding, LOPAC; series mostly up to 38.3 µM. In outline:
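Biotinylated Avi-tagged SIRPalpha (25 nM) preincubated 30 min with compound, then His-tagged CD47 (12.5 nM) added 30 min; AlphaScreen with Ni-NTA acceptor and streptavidin donor beads. PBS pH 7.4, 0.05% IGEPAL, room temperature; 7-point titrations.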

T1 sequence (P78324 whole entry, looked up): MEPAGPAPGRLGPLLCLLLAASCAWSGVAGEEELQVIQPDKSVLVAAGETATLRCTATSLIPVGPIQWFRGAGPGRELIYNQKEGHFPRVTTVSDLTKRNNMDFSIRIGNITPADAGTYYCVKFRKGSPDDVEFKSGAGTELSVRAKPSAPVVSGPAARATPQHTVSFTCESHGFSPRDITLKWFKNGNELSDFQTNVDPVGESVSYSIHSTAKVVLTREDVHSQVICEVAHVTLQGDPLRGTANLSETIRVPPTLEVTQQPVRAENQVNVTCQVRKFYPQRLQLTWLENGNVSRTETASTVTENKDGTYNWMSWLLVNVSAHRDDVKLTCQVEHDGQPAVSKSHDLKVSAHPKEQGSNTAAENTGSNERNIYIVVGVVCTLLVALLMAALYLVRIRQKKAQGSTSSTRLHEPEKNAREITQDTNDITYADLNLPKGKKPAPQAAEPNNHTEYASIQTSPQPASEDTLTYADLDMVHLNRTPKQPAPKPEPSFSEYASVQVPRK
T1 sequence (Q08722 whole entry, looked up): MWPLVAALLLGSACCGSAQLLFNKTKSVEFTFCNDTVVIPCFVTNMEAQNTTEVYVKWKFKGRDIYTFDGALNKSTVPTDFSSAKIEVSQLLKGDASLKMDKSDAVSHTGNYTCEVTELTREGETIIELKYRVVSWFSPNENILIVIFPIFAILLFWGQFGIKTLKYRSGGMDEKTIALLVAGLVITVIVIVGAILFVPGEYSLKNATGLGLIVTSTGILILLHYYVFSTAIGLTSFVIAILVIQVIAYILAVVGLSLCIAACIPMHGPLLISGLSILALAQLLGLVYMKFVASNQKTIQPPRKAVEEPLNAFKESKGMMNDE
Sequence of Atrial natriuretic peptide receptor 1 (Homo sapiens) (P16066 whole entry, looked up): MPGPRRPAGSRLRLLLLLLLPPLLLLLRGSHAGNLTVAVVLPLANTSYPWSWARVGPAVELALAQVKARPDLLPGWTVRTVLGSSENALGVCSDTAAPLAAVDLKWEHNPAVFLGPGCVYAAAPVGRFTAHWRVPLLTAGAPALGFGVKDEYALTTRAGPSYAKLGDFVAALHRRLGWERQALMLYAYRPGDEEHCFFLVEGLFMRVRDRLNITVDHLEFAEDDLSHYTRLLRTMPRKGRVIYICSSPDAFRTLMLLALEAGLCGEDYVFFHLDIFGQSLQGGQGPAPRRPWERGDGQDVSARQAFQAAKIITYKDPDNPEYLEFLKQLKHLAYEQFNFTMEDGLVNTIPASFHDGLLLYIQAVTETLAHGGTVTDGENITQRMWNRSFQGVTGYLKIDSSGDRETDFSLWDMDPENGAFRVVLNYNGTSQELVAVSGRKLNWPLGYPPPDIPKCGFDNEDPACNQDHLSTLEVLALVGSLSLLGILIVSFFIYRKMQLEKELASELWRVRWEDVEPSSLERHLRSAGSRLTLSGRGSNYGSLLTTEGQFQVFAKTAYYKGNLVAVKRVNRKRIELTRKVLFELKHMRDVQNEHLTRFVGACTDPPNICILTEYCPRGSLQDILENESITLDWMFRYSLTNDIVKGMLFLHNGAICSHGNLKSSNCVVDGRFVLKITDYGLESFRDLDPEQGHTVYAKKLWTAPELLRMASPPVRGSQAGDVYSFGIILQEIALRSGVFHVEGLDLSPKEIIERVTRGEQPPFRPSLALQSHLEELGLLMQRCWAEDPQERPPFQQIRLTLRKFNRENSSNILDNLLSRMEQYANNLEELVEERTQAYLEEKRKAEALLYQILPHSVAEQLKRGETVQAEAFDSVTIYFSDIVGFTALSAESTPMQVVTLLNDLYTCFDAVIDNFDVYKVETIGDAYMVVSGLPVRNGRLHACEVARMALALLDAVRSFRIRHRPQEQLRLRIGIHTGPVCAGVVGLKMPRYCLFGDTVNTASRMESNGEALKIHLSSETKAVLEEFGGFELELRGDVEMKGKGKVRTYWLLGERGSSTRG
Sequence of Atrial natriuretic peptide receptor 2 (Homo sapiens) (P20594 whole entry, looked up): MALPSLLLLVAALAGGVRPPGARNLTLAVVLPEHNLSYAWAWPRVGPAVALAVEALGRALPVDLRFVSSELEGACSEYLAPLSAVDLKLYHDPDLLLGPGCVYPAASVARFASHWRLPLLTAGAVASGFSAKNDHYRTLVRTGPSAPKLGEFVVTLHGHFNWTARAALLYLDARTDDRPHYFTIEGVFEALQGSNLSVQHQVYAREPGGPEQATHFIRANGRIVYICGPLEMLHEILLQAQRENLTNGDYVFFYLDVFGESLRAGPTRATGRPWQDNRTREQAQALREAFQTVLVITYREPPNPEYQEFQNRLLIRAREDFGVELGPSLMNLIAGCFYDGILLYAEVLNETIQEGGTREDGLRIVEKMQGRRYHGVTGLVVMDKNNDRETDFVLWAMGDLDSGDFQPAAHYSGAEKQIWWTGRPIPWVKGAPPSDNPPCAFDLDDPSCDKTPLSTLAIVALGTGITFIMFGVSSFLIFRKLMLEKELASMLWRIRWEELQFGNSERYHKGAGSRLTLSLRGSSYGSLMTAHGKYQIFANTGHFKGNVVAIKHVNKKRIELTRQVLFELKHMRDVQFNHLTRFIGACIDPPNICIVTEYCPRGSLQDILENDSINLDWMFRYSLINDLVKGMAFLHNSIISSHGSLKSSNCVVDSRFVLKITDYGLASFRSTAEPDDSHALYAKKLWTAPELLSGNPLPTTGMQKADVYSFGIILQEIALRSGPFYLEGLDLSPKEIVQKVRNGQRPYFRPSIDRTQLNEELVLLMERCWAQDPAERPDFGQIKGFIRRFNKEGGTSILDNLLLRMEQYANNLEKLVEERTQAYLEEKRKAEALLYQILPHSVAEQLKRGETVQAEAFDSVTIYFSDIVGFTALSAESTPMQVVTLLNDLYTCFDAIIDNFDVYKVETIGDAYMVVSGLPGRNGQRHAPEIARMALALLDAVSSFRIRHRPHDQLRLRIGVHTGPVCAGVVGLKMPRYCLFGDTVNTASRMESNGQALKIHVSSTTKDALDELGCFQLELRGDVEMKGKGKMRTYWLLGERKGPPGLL

Turning to `COC1CC(=O)C23C(=O)NC(CC(C)C)C2C(C)=C(C)C(OO)C3/C=C(\C)CCC(O)C1O` (centres undefined), the Potency result in assay [1] and in assay [2] was “inactive” throughout.

With `Cc1cn(C[C@H](N)C(=O)O)c(=O)n(Cc2cc(-c3ccccc3)sc2C(=O)O)c1=O`, the Potency entry in assay [1] and in [2] was “inactive” each time.

Take `C=CCC1(C(C)CCC)C(=O)N=C(S)NC1=O` (centres undefined): the Potency result in [2] is “inactive”.

For `CC[C@H]1CN2CC[C@H]1C[C@H]2[C@H](O)c1ccnc2ccc(OC)cc12`, in [2], the Potency entry is “inactive”.

Turning to `COC(=O)C1(C)CCC(O)C2(C)c3c(O)cc(C(C)C)cc3C(O)C(OC(C)=O)C12` (centres undefined), the Potency entry in assay [1] and in assay [2] was “inactive” throughout.

`Oc1ccc2c3c1O[C@H]1[C@H](N(CCCl)CCCl)CC[C@@]4(O)[C@@H](C2)N(CC2CC2)CC[C@]314`: the outcome in assay [1] was “inactive [at 9.29 µM]”. Further, the activity change, negative = cytotoxicity in [2] is 0.87% [at 9.29 µM].

On to `C[C@]12CC[C@H]3[C@@H]([C@H](O)CC4=CC(=O)CC[C@@]43C)[C@@H]1CC[C@@H]2O`, for which the Potency result in assay [2] was “inactive”.

On to `COC1CC(OC2CCC3(C)C(CCC4C3CCC3(C)C(C5=CC(=O)OC5)C(OC(C)=O)CC43O)C2)OC(C)C1OC1OC(CO)C(O)C(O)C1O` (centres undefined), for which the Potency in assay [2] is 685 nM (active).

As to `CC(C)=C1CC[C@]23CO[C@H](C2)[C@@](O)(C(=O)O)CCC13` (some centres undefined), the Potency result in assay [2] was “inactive”.

Regarding `N[C@@H](CCl)C(=O)O`, the Potency result in assay [3], in [4] and in assay [5] was “inactive” in each case.

In the case of `CN1CCCC(=C(c2cccs2)c2cccs2)C1`, in [2], the Potency entry is “inactive”.

As for `CCCC[N+]1(C)C2CC(OC(=O)[C@H](CO)c3ccccc3)CC1C1OC12` (some centres undefined), the Potency entry in assay [3], in assay [4], in [5], in [7] and in assay [9] was “inactive” each time. Besides, the outcome in assay [6] and in assay [8] was inactive.
